Data: PubChem BioAssay (EPA / NIEHS)
Records with an inconclusive call do not appear. Active and inactive are the calls of the source. How the source made its calls, unless noted: active means hit-call score of the fitted dose curve at least 0.9, where 1 is the maximum; inconclusive means response in the unintended direction; inactive means score below 0.9.

Target: Retinoic acid receptor alpha (Homo sapiens) (UniProt P10276)
Test: ATG_RARa_TRANS: Attagene TRANS-FACTORIAL HepG2 Assay for human Retinoic Acid Receptor alpha (RARa) (AID 2283005);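 on AC50: potency for increased reporter signal meaning RARa activation over DMSO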
Conditions: not given
In short: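 Reporter transcripts, measured by RT-PCR with fluorescent labeling and capillary electrophoresis after 24 h dosing, reflect activity of an exogenous human RARa–GAL4 fusion in transiently transfected HepG2. Fitted for increase relative to DMSO.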

Sequence of Retinoic acid receptor alpha (Homo sapiens) (P10276 whole entry, looked up): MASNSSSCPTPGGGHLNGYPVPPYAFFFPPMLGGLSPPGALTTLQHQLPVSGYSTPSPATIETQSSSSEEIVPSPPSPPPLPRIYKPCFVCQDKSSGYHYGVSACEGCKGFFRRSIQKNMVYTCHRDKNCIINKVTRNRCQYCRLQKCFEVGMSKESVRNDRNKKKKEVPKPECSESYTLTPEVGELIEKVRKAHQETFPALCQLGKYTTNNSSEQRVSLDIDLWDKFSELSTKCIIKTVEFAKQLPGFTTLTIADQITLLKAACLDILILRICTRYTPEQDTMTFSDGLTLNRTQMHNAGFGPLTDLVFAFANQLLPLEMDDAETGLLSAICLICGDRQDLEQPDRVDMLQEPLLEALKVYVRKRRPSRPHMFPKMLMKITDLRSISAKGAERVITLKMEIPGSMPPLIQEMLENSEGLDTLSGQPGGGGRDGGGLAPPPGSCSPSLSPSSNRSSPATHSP

| SMILES | outcome | AC50 |
| --- | --- | --- |
| CN(C)c1ccc(N=O)cc1 | inactive | – |
| CC(C)CC(C)(c1ccc(O)cc1)c1ccc(O)cc1 | inactive | – |
| CN(CCCC(O)c1cccnc1)N=O (configuration not stated) | inactive | – |
| C[C@]12CC[C@@H](O)C[C@@H]1CC[C@@H]1[C@@H]2CC[C@]2(C)C(=O)CC[C@@H]12 | inactive | – |
| CC(C=O)Cc1ccc2c(c1)OCO2 (configuration not stated) | inactive | – |
| C#CCOC(=O)/C=C(C)/C=C/CC(C)CCCC(C)C (configuration not stated) | inactive | – |
| Nc1ccc(N)cc1 | inactive | – |
| COCC(=O)N(c1c(C)cccc1C)[C@H](C)C(=O)OC | inactive | – |
| OC[C@@H](O)[C@H]1O[C@@H]2O[C@H](C(Cl)(Cl)Cl)O[C@@H]2[C@H]1O | inactive | – |
| CC(C)(c1ccc(O)c(-c2ccccc2)c1)c1ccc(O)c(-c2ccccc2)c1 | inactive | – |
| O=C(O)C1(c2ccc3c(c2)OC[C@H](Cc2ccc(-c4ccccc4)cc2)[C@H]3O)CCCC1 | inactive | – |
| CCN(CCO)CCO | inactive | – |
| CC(C)[C@@H](Nc1ccc(C(F)(F)F)cc1Cl)C(=O)OC(C#N)c1cccc(Oc2ccccc2)c1 (some centres not stated) | inactive | – |
| O=C(Nc1ccc(Br)cc1)c1cc(Br)cc(Br)c1O | inactive | – |
| CCNc1nc(NCC)nc(SC)n1 | inactive | – |
| CCOP(=O)(OCC)SCCSCC | inactive | – |
| NC(=O)CCl | inactive | – |
| O=S1(=O)OC(c2cc(Br)c(O)c(Br)c2)(c2cc(Br)c(O)c(Br)c2)c2ccccc21 | inactive | – |
| O=C1c2ccccc2C(=O)C1C(=O)C(c1ccccc1)c1ccc(Cl)cc1 (configuration not stated) | – | 26.1 µM (active) |
| CCCCOC(C)=O | inactive | – |

| SMILES | outcome | AC50 |
| --- | --- | --- |
| Oc1c(Br)cc(Br)cc1Br | inactive | – |
| CC(C)(C)c1cc([N+](=O)[O-])cc(C(C)(C)C)c1O | – | 2.37 µM (active) |
| Brc1c(Br)c(Br)c(Oc2c(Br)c(Br)c(Br)c(Br)c2Br)c(Br)c1Br | inactive | – |
| OC(Cc1ccccc1Cl)(Cn1cncn1)C1(Cl)CC1 (configuration not stated) | inactive | – |
| Cc1c([N+](=O)[O-])c(C)c([N+](=O)[O-])c(C(C)(C)C)c1[N+](=O)[O-] | inactive | – |
| C=CC(Cl)CCl (configuration not stated) | inactive | – |
| CCCCCCCCCCBr | inactive | – |
| COC(F)(C(F)(F)C(F)(F)F)C(F)(C(F)(F)F)C(F)(F)F (configuration not stated) | inactive | – |
| CCCCN(CCCC)C(=S)[S-].CCCCN(CCCC)C(=S)[S-].[Ni+2] | inactive | – |
| CCCCCCCCCCCCCl | inactive | – |
| Cc1cc(-c2cc(C)c(N)c(C)c2)cc(C)c1N | inactive | – |
| COc1ccccc1N | inactive | – |
| CC(C)=CC1C(C(=O)OCc2cccc(Oc3ccccc3)c2)C1(C)C (configuration not stated) | inactive | – |
| Nc1c(Oc2ccccc2)cc(O)c2c1C(=O)c1ccccc1C2=O | inactive | – |
| O=C(NC(=O)c1c(F)cccc1F)Nc1cc(Cl)c(F)c(Cl)c1F | inactive | – |
| Cc1ccc2nc3sc(=O)sc3nc2c1 | inactive | – |
| CN(C1CCCCC1)C1CCCCC1 | inactive | – |
| CC(C)[N+](=O)[O-] | inactive | – |
| C=CCCl | inactive | – |

Read-out: not listed separately
Test: BSK_3C_Proliferation: Cell Proliferation Assessment in the BioMAP Diversity Plus: 3C Assay (AID 2283006; active means hit-call score of the fitted dose curve at least 0.9, where 1 is the maximum; inactive means score below 0.9;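 on AC50: potency may reflect either rise or fall in cell number versus DMSO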)
Conditions: primary human endothelial cells (HUVEC)
In short: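 Proliferation as total protein: sulforhodamine B (0.1%) stain of TCA-fixed subconfluent human umbilical vein endothelial cells, absorbance 560 nm, 48 h after dosing. Activity fitted in both directions against DMSO baseline.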

| SMILES | outcome | AC50 |
| --- | --- | --- |
| C[C@]12CC[C@@H](O)C[C@@H]1CC[C@@H]1[C@@H]2CC[C@]2(C)C(=O)CC[C@@H]12 | inactive | – |
| CC(C=O)Cc1ccc2c(c1)OCO2 (configuration not stated) | inactive | – |
| C#CCOC(=O)/C=C(C)/C=C/CC(C)CCCC(C)C (configuration not stated) | – | 23.6 µM (active) |
| Nc1ccc(N)cc1 | inactive | – |
| COCC(=O)N(c1c(C)cccc1C)[C@H](C)C(=O)OC | inactive | – |
| O=C(O)C1(c2ccc3c(c2)OC[C@H](Cc2ccc(-c4ccccc4)cc2)[C@H]3O)CCCC1 | – | 13.2 µM (active) |
| CCOP(=O)(OCC)SCCSCC | inactive | – |
| NC(=O)CCl | inactive | – |
| Oc1c(Br)cc(Br)cc1Br | – | 27.4 µM (active) |
| CC(C)(C)c1cc([N+](=O)[O-])cc(C(C)(C)C)c1O | – | 0.704 µM (active) |
| OC(Cc1ccccc1Cl)(Cn1cncn1)C1(Cl)CC1 (configuration not stated) | inactive | – |
| Cc1c([N+](=O)[O-])c(C)c([N+](=O)[O-])c(C(C)(C)C)c1[N+](=O)[O-] | – | 26.8 µM (active) |
| C=CC(Cl)CCl (configuration not stated) | inactive | – |
| CCCCN(CCCC)C(=S)[S-].CCCCN(CCCC)C(=S)[S-].[Ni+2] | inactive | – |
| COc1ccccc1N | inactive | – |
| CC(C)=CC1C(C(=O)OCc2cccc(Oc3ccccc3)c2)C1(C)C (configuration not stated) | – | 20 µM (active) |
| Nc1c(Oc2ccccc2)cc(O)c2c1C(=O)c1ccccc1C2=O | inactive | – |
| Cc1ccc2nc3sc(=O)sc3nc2c1 | – | 7.3 µM (active) |

Target: Peroxisome proliferator-activated receptor gamma (Homo sapiens) (UniProt P37231)
Sequence (P37231 whole entry, looked up): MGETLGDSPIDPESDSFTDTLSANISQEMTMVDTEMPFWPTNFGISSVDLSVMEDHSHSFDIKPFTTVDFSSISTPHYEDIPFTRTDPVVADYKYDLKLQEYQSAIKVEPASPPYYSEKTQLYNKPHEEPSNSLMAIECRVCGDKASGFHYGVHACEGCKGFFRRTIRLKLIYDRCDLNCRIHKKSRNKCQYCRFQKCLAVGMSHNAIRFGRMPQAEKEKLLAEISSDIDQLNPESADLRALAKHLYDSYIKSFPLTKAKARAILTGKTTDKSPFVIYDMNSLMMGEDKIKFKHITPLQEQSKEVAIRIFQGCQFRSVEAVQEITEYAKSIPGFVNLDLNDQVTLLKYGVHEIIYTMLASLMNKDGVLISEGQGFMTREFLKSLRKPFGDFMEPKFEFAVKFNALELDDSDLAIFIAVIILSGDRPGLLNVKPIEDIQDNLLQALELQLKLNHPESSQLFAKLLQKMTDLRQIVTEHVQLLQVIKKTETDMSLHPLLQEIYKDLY
Test: ATG_PPARg_TRANS: Attagene TRANS-FACTORIAL HepG2 Assay for human Peroxisome Proliferator-activated Receptor-gamma (PPARg) (AID 2283007)
Conditions: not given
In short: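 Gain-of-signal endpoint relative to DMSO, derived from reporter mRNA levels quantified by RT-PCR and capillary electrophoresis. Cells were HepG2 transiently expressing a chimeric NR-Gal4 construct with GAL4-UAS reporters, exposed to chemicals for 24 h.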

| SMILES | outcome | AC50 |
| --- | --- | --- |
| CN(C)c1ccc(N=O)cc1 | inactive | – |
| CC(C)CC(C)(c1ccc(O)cc1)c1ccc(O)cc1 | – | 11.1 µM (active) |
| CN(CCCC(O)c1cccnc1)N=O (configuration not stated) | inactive | – |
| CC(C=O)Cc1ccc2c(c1)OCO2 (configuration not stated) | inactive | – |
| C#CCOC(=O)/C=C(C)/C=C/CC(C)CCCC(C)C (configuration not stated) | – | 27.8 µM (active) |
| Nc1ccc(N)cc1 | inactive | – |
| COCC(=O)N(c1c(C)cccc1C)[C@H](C)C(=O)OC | inactive | – |
| OC[C@@H](O)[C@H]1O[C@@H]2O[C@H](C(Cl)(Cl)Cl)O[C@@H]2[C@H]1O | inactive | – |
| CC(C)(c1ccc(O)c(-c2ccccc2)c1)c1ccc(O)c(-c2ccccc2)c1 | – | 1.61 µM (active) |
| CC(C)[C@@H](Nc1ccc(C(F)(F)F)cc1Cl)C(=O)OC(C#N)c1cccc(Oc2ccccc2)c1 (some centres not stated) | – | 5.11 µM (active) |
| O=C(Nc1ccc(Br)cc1)c1cc(Br)cc(Br)c1O | – | 11.7 µM (active) |
| CCNc1nc(NCC)nc(SC)n1 | inactive | – |
| CCOP(=O)(OCC)SCCSCC | inactive | – |
| NC(=O)CCl | inactive | – |
| O=S1(=O)OC(c2cc(Br)c(O)c(Br)c2)(c2cc(Br)c(O)c(Br)c2)c2ccccc21 | – | 36.9 µM (active) |
| O=C1c2ccccc2C(=O)C1C(=O)C(c1ccccc1)c1ccc(Cl)cc1 (configuration not stated) | – | 3.11 µM (active) |
| CCCCOC(C)=O | inactive | – |
| Oc1c(Br)cc(Br)cc1Br | – | 11.9 µM (active) |

| SMILES | outcome | AC50 |
| --- | --- | --- |
| CC(C)(C)c1cc([N+](=O)[O-])cc(C(C)(C)C)c1O | – | 5.15 µM (active) |
| Brc1c(Br)c(Br)c(Oc2c(Br)c(Br)c(Br)c(Br)c2Br)c(Br)c1Br | inactive | – |
| OC(Cc1ccccc1Cl)(Cn1cncn1)C1(Cl)CC1 (configuration not stated) | inactive | – |
| Cc1c([N+](=O)[O-])c(C)c([N+](=O)[O-])c(C(C)(C)C)c1[N+](=O)[O-] | inactive | – |
| C=CC(Cl)CCl (configuration not stated) | inactive | – |
| CCCCCCCCCCBr | – | 19.8 µM (active) |
| COC(F)(C(F)(F)C(F)(F)F)C(F)(C(F)(F)F)C(F)(F)F (configuration not stated) | inactive | – |
| CCCCN(CCCC)C(=S)[S-].CCCCN(CCCC)C(=S)[S-].[Ni+2] | inactive | – |
| CCCCCCCCCCCCCl | inactive | – |
| Cc1cc(-c2cc(C)c(N)c(C)c2)cc(C)c1N | – | 36.3 µM (active) |
| COc1ccccc1N | inactive | – |
| Nc1c(Oc2ccccc2)cc(O)c2c1C(=O)c1ccccc1C2=O | – | 6.44 µM (active) |
| O=C(NC(=O)c1c(F)cccc1F)Nc1cc(Cl)c(F)c(Cl)c1F | inactive | – |
| Cc1ccc2nc3sc(=O)sc3nc2c1 | – | 2 µM (active) |
| CN(C1CCCCC1)C1CCCCC1 | inactive | – |
| CC(C)[N+](=O)[O-] | inactive | – |
| C=CCCl | inactive | – |
